# Source: publication PMC4336329 (PLoS ONE, 2015)
# Out of some 310,000 compounds screened, about 14,000 (4.5%) showed an effect of 50% or more. Effects have a minus sign here. This excerpt belongs to a sample that is enriched for strong results.
# Target: human ether-à-go-go-related gene (hERG) potassium channel (human, UniProt Q12809)
# Test: primary screen, population patch clamp on CHO cells stably expressing hERG; higher = less effect of the substance
# 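Also: peak tail current of the secondary pulse compared with the same well before compound.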
# Chain of human ether-à-go-go-related gene (hERG) potassium channel (Q12809 whole entry, looked up): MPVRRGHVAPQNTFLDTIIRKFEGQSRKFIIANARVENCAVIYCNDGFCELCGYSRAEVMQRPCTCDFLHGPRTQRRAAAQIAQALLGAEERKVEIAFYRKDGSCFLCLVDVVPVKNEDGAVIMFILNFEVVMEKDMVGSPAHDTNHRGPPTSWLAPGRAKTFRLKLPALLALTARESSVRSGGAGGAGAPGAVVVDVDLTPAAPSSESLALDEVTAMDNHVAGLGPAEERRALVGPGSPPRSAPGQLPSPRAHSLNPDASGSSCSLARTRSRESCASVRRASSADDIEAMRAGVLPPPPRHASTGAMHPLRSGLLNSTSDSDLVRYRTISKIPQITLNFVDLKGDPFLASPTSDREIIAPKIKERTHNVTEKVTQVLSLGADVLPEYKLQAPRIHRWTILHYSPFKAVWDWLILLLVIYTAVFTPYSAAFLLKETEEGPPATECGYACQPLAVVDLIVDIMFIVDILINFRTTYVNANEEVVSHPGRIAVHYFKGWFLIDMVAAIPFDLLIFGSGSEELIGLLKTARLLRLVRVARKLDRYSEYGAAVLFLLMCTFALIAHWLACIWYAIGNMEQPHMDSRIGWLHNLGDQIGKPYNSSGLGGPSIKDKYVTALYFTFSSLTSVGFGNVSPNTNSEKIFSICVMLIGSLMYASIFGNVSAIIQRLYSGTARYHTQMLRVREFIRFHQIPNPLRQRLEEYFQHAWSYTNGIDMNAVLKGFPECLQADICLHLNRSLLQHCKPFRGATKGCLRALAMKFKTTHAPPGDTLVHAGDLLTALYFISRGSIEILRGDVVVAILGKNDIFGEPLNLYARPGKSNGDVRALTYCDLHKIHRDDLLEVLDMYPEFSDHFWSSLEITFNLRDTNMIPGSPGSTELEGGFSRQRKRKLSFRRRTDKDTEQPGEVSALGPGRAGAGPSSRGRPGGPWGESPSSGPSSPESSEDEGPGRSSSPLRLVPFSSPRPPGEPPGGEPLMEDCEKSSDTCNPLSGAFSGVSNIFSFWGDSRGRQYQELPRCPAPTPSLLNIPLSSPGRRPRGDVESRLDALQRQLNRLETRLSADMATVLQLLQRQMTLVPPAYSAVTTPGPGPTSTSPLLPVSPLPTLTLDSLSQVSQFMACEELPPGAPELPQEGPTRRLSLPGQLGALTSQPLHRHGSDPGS
row,SMILES,"hERG current change (%, negative = inhibition) at 10uM [%]"
1,CCN(CCN1CCCC1)C(=O)c1cc(COc2ccccc2SC)on1,-32.1
2,Cc1oc(-c2cccc(Cl)c2)nc1CN1CCC(C(=O)NCCCN2CCCC2=O)CC1,-38
3,NNC(=O)CSCc1ccc(Cl)cc1Cl,-2
4,N#Cc1ccccc1CSc1nc2ccsc2c(=O)n1Cc1ccccn1,-10.9
5,CCCNC(=O)c1onc(CSc2ccc(Cl)cc2)c1C(=O)NCCOC,-19.7
6,O=C(CCC(=O)NNC(=O)COc1ccc(Br)cc1)NCc1ccccc1,19.6
7,CCCCN(C)CCNC(=O)CSCc1ccc(C)cc1.O=C(O)C(=O)O,-37.5
8,OCCC1CN(Cc2cccc(-c3ccco3)c2)CCN1Cc1ccsc1 (stereo not drawn),-71.6
9,O=c1[nH]nc(Cc2ccc([N+](=O)[O-])cc2)c2ccccc12,-70.2
10,COC(=O)c1cc2c(s1)-c1ccccc1OC2,0.157
11,c1ccc(-c2cnc(-c3ccccn3)nn2)cc1,18.6
12,COc1ccc(N(CC(=O)NCc2ccc(Cl)cc2)S(=O)(=O)c2c(C)n[nH]c2C)cc1,-57.4
13,COc1cccc(CN2CCNC(=O)C2CC(=O)O)c1OC (stereo not drawn),11.4
14,Nc1c(C(=O)NCCN2CCOCC2)c2nc3ccccc3nc2n1-c1ccccc1,-52
15,O=C(COc1ccc(-c2ccccc2)cc1)N/N=C/c1ccccc1Br,19.7
16,Cc1cc(C)nc(N(C#N)Cc2ccccc2Cl)n1,4.48
17,O=C(CN1CCN(Cc2ccccc2)CC1)NC(=O)NC1CCCCC1,-46.3
18,COC(=O)C(C)Oc1ccc2c(c1)O/C(=C\c1cccc(Br)c1)C2=O (stereo not drawn),-46.9
19,Cc1cccn2c(CN[C@@H]3CCCC[C@H]3c3ccccc3)c(C(=O)N3CCOCC3)nc12,-12.9
20,Cc1ccc(C(NC(=O)N2CCCC2)C(Cl)(Cl)Cl)cc1F (stereo not drawn),19.1
21,O=C(c1ccc(Cl)cc1)C1CCCN(C(=O)c2csnn2)C1 (stereo not drawn),0.734

row,SMILES,"hERG current change (%, negative = inhibition) at 10uM [%]"
1,CCOC(=O)c1c(CN(CC)CC)oc2cc(Br)c(O)cc12,-79.8
2,CC(C)N1C(=O)CCC1C(=O)NC1CCCC1 (stereo not drawn),-3.05
3,CCOC(=O)C1(CC2CC2)CCN(Cc2ccc3cccc(F)c3n2)CC1,-48.3
4,CC#CP(=O)(OCC)C(O)(c1ccccc1)C(F)(F)F (stereo not drawn),-3.29
5,CCCCOC(=O)NC(NCC(O)c1ccccc1)(C(F)(F)F)C(F)(F)F (stereo not drawn),6.78
6,Cc1ccc2nsnc2c1S(=O)(=O)Nc1cccc2nsnc12,-0.692
7,CC(C)(C)c1ccc(C(=O)c2c[nH]c(C(=O)NCCCn3ccnc3)c2)cc1,-71.3
8,CCN(CC)CCCNC(=O)C1c2ccccc2C(=O)N(C)C1c1ccc(OC)cc1 (stereo not drawn),6.8
9,COc1cccc(NC(=O)Cc2csc(NC(=O)Nc3ccccc3OC)n2)c1,18.2
10,CCOc1ccc(C(C)NC(=O)c2ccc3c(c2)NC(=O)C(C)S3)cc1OCC (stereo not drawn),1.73
11,COc1ccc(OC)c(NS(=O)(=O)c2ccc3c(c2)n(C)c(=O)n3C)c1,-5.85
12,O=C(C[n+]1cccc2ccccc21)c1ccc(Br)cc1.[Br-],-45.1
13,COc1ccc(CN2CCN(c3ccccn3)CC2)c(OC)c1C.O=C([O-])C(=O)[O-],-55.8
14,Cc1nc([N+](=O)[O-])c(SCC(O)CCl)n1Cc1ccc(Cl)cc1 (stereo not drawn),-59.9
15,O=C(c1noc2c1CCCC2)N1CCCCC1,-0.65
16,COc1cccc(NC(=O)CCCN2C(=O)C3CC=CCC3C2=O)c1 (stereo not drawn),-2.79
17,CC1OC(OCC2OC(Oc3c(-c4ccc(O)cc4)oc4cc(O)cc(O)c4c3=O)C(O)C(O)C2O)C(O)C(O)C1O (stereo not drawn),13.7
18,O=C(CN1C(=O)NC(Cc2ccccc2)C1=O)Nc1ccccc1 (stereo not drawn),6.7
19,CCOC(=O)c1sc2nc(CSc3ccccc3)nc(N3CCCN(C)CC3)c2c1C.O=C(O)C(=O)O,-70
20,COc1ccc(C(C(=O)NC(C)(C)C)N(C(=O)CNC(=O)c2cccs2)c2ccc(NC(C)=O)cc2)cc1OC (stereo not drawn),10.4
21,O=S(=O)(c1cccc(C(F)(F)F)c1)N(CCCN1CCOCC1)Cc1cccs1,-74.9

row,SMILES,"hERG current change (%, negative = inhibition) at 10uM [%]"
1,COCC(=O)Nc1nnc(Cc2ccc(OC)c(OC)c2)s1,-7.97
2,CCN(CC(=O)NC1CC1)S(=O)(=O)c1ccccc1,10
3,Cc1cc(SCC(=O)Nc2c(C)n(C)n(-c3ccccc3)c2=O)nc2ccccc12,-38.7
4,O=c1[nH]c(SCc2ccc(Cl)cc2)nc2ccsc12,-67
5,Fc1ccc(-c2csc3ncnc(N4CCN(c5ccccc5)CC4)c23)cc1,16.2
6,O=C(NC1CC2CCCC(C1)N2S(=O)(=O)c1ccccc1)C1CCCCC1 (stereo not drawn),-2.61
7,O=C(NC1CC1)c1cc2c(s1)-c1ccccc1OC2,12.6
8,C(#CCN1CCCC1)CC(c1ccccc1)c1ccccc1.Cl,-50.5
9,Cc1cc(N2CCN(c3ccccc3)CC2)nc(N)n1.Cl,-42.9
10,Cc1ccc(S(=O)(=O)N2CCCC2)cc1C(=O)NCc1ccccn1,5.54
11,Nc1[nH]nc2nc3ccccc3cc12,23
12,COC(=O)c1ccc(CN2CCN(Cc3ccccc3)C(CCO)C2)cc1 (stereo not drawn),-16.5
13,Cc1ccccc1CN1CCC(n2nccc2NC(=O)CCOc2ccccc2)CC1,-44.9
14,CCN(CC(=O)Nc1ccc(NC(C)=O)cc1)C(=O)CCCSc1nc2ccccc2[nH]1,-0.716
15,Cc1c(NC(=O)OCCNC(=O)COc2ccc(Cl)cc2Cl)sc(=S)n1C,-5.51
16,Cc1nn(CC(=O)N2CCN(C34CC5CC(CC(C5)C3)C4)CC2)c(C)c1[N+](=O)[O-],-1.7
17,O=C(Cc1n[nH]c(=O)c2ccccc12)Nc1cccc(S(=O)(=O)N2CCCCCC2)c1,-57.8
18,CCN(CC)CCN(Cc1cc2cc3c(cc2[nH]c1=O)OCO3)C(=S)NCc1ccco1,-55.8
19,O=C(CC1C(=O)NCCN1Cc1ccc(Cl)c(F)c1)NCCc1cccnc1 (stereo not drawn),-12.7
20,CCN(CC)CCCN(Cc1cc2cc(OC)ccc2[nH]c1=O)C(=O)Nc1ccccc1,-55.3
21,N#Cc1ccc(OCC(=O)Nc2ccc3[nH]c(=O)[nH]c3c2)cc1,-4.57

row,SMILES,"hERG current change (%, negative = inhibition) at 10uM [%]"
1,CC(=NCCCn1ccnc1)c1c(O)n(C)c(=O)n(C)c1=O,-9.42
2,CCc1ccc(NC(=O)c2cc(C(C)C)on2)cc1,-27.3
3,Cc1cc(/C=C(\C#N)C(=O)NCc2ccco2)c(C)n1-c1cccnc1,-23.2
4,COc1ccc(C)cc1N(CC(=O)N1CCOCC1)S(C)(=O)=O,21.2
5,CC(=O)Nc1ccc2c(c1)ncn2-c1ccccc1,3.72
6,CC(=O)Nc1ccc(N/C(N)=N/c2nc(C)cc(C)n2)cc1,14
7,CC1=C[C@@H](C)[C@@H](c2ccc(C(F)(F)F)cc2)OC1=O,7.01
8,COC(=O)c1ccc(N2CCOCC2)c(NC(=O)c2ccco2)c1,1.95
9,Cc1cc(C)n2cc(CSc3nc4cc(Cl)ccc4o3)nc2n1,-68.1
10,COc1ccc(CCN2C(=O)CC(N3CCN(C/C=C/c4ccccc4)CC3)C2=O)cc1OC (stereo not drawn),-43.9
11,CN(CCO)c1nc2c(c(=O)n(Cc3ccc(Cl)cc3)c(=O)n2C)n1C,3.79
12,O=c1c2c3c(sc2[nH]c(=S)n1Cc1ccco1)CCC3,6.17
13,O=C(NCc1ccco1)/C(=C\c1ccco1)NC(=O)c1cccs1,-14.8
14,O=C(C1CCCN1S(=O)(=O)c1cccc2nsnc12)N1CCCCC1 (stereo not drawn),11
15,CN(C)c1cc(-c2ccc(C#N)cc2)oc(=O)c1Cl,-50.1
16,Cc1cccc(C2c3[nH]c4ccccc4c3CCN2C(=O)Cc2n[nH]c(C)n2)n1 (stereo not drawn),5.57
17,CCCOc1ccc(C(=O)NNC(=S)NC(=O)c2cccs2)cc1,16.7
18,O=C(O)C(=O)O.O=S(=O)(c1cccc(C(F)(F)F)c1)N(CCCN1CCOCC1)Cc1cccs1,-51
19,O=C(N/N=C/c1cccs1)C1CC(=O)N(c2ccccc2)C1 (stereo not drawn),-8.24
20,Fc1ccc(-c2cc(C(F)(F)F)n3ncnc3n2)cc1,26.8
21,COc1ccc(S(=O)(=O)NCC2CCCO2)cc1NC(=O)c1ccccc1 (stereo not drawn),-15.4
